This is a sample that favours compounds with a hit; in the whole collection about 4.6% have one here.
HSF-1 act = increases HSF-1 driven luciferase reporter signal | NIH3T3-HGL HSF-1 luciferase reporter, MG132, 8 h; 100% = twice DMSO control signal | activation, % at 9 µM | 1.7% of 300,000 active;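 active = mean replicate activation of at least 50% with a set share of replicates each reaching 50%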;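 note: 0% = median of the neutral control wells and 100% = twice that signal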
HSF1 inh = HSF1 inhibition; NIH3T3-HGL HSE-luciferase, MG132-induced, luminescence 8 h; active compounds read low; activity change, negative = inhibition, % at 7.5 µM (by protocol); 0.77% of 300,000 active;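 active = more than half of replicate wells show activity change below -50%, luminescence cut by over half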;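 note: luciferase reports HSF-1 transcriptional activity via heat shock element; 0% = median of DMSO wells and -100% = zero luminescence signal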
AHR act = activators of human aryl hydrocarbon receptor. P35869. AHR-responsive luciferase reporter cells, luminescence. activation, % at 5 µM. 2.5% of 320,000 active; in the data active = activation above about 47%;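 note: 0% = vehicle wells and 100% = reference agonist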
Target sequence (P35869 whole entry, looked up): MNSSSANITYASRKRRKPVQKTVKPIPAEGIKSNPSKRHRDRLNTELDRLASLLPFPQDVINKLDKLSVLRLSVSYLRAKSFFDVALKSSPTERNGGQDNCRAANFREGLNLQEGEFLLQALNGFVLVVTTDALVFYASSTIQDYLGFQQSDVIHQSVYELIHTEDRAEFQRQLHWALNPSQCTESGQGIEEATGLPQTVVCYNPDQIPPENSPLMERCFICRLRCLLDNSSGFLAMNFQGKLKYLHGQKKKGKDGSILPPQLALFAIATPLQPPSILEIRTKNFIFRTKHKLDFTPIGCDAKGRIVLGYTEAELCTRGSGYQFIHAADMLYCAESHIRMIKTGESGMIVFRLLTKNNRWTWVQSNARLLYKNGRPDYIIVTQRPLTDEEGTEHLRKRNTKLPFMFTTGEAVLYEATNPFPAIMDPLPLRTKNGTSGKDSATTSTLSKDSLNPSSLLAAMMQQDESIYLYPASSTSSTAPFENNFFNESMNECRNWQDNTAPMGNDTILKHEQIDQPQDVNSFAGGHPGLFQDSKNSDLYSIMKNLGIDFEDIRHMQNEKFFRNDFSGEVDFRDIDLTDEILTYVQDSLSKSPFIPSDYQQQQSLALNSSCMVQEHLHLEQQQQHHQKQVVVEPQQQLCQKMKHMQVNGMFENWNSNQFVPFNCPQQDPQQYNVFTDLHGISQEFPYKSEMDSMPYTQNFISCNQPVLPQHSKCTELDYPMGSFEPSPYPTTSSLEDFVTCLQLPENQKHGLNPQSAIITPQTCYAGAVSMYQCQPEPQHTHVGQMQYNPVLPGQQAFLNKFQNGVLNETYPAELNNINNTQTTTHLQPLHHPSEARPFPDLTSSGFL
FXN GAA850 act = frataxin GAA850 promoter activation; HEK293 lucGAA850 FXN promoter luciferase reporter, 24 h; percent of 10 µM SAHA response; activation, % at 6 µM; 0.56% of 360,000 active; AID 540364;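 active = activation above the average of all compounds screened plus 3 SD, cutoff fixed separately per campaign, cut at about 7.5% in these data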;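 note: 0% = DMSO wells and 100% = 10 µM SAHA wells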
Numbers without * were called inactive.

For O=[N+]([O-])c1ccc(/C=C/c2ccc3cccc([N+](=O)[O-])c3n2)cc1 the results were HSF-1 act 50, HSF1 inh 14, AHR act 106* and FXN GAA850 act 2.
Screening CCc1ccc(NC(=O)c2cnc3scc(C)n3c2=O)cc1 returned HSF-1 act 27, HSF1 inh 22, AHR act 63* and FXN GAA850 act 2.
Screening O=C(Nc1cc([N+](=O)[O-])ccc1O)c1cccc([N+](=O)[O-])c1 returned HSF-1 act 4, HSF1 inh 5, AHR act 5 and FXN GAA850 act 1.
For COC(=O)CSc1ncnc2scc(-c3ccccc3)c12 the results were HSF-1 act 2, HSF1 inh -8, AHR act 1 and FXN GAA850 act 5.
Screening CN(CCC#N)C(=O)COC(=O)[C@H](Cc1ccccc1)N1C(=O)c2ccccc2C1=O returned HSF-1 act 2, HSF1 inh -4, AHR act 54* and FXN GAA850 act 1.
COc1cccc(C(=O)NC2CCN(C(=O)N3CCCCC3)CC2)c1 was read as HSF-1 act 0, HSF1 inh -7, AHR act 9 and FXN GAA850 act -2.
`Cc1ccc(C(=O)c2ccccc2C(=O)OCC(=O)NCCc2ccc(Cl)cc2Cl)cc1` gave HSF-1 act 54*, HSF1 inh 31, AHR act 0 and FXN GAA850 act 3.
CCOC(=O)C(CC)n1cnc2c(nnn2-c2ccccc2)c1=O (configuration not stated) was read as HSF-1 act 8, HSF1 inh -1, AHR act 2 and FXN GAA850 act -1.
COc1ccc2[nH]c(=O)c(CN(CC3CCCO3)S(=O)(=O)c3ccccc3)cc2c1 (configuration not stated) was read as HSF-1 act -4, HSF1 inh -4, AHR act 6 and FXN GAA850 act 1.
COc1ccc(C(C(=O)NC2CCCCC2)N(C(=O)CCl)c2ccc(Cl)cc2)cc1 (configuration not stated) was read as HSF-1 act -83, HSF1 inh -86*, AHR act 0 and FXN GAA850 act -15.
`Cc1ccc2cc(CCNC(=O)c3cccs3)c(=O)[nH]c2c1C` gave HSF-1 act 58*, HSF1 inh 29, AHR act -2 and FXN GAA850 act 4.
`CC(=O)Nc1ccc(N=Nc2c(C)[nH]n(C(N)=S)c2=O)cc1` gave HSF-1 act 33, HSF1 inh 9, AHR act 5 and FXN GAA850 act 3.
Screening O=[N+]([O-])c1cc(Cl)ccc1N1CCN(c2ccccc2O)CC1 returned HSF-1 act 41, HSF1 inh 15, AHR act -2 and FXN GAA850 act 3.
`Cc1ccc(-c2nnn(CC(=O)N(CC(=O)NCc3ccccc3)c3cccc(C)c3C)n2)o1` gave HSF-1 act 9, HSF1 inh -6, AHR act 1 and FXN GAA850 act -1.
Screening COC(=O)CN(C)C(=O)c1ccc(OC)c(OC2CCN(C(C)C)CC2)c1 returned HSF-1 act -8, HSF1 inh -4, AHR act 3 and FXN GAA850 act 1.
`COCCNc1oc(/C=C/c2ccccc2)nc1C#N` gave HSF-1 act 36, HSF1 inh 19, AHR act 47 and FXN GAA850 act 5.
Screening O=C(CSc1ccc2ccccc2n1)c1ccccc1 returned HSF-1 act 23, HSF1 inh 14, AHR act 68* and FXN GAA850 act 5.
`CCC(=O)NNc1nc2c(C)cccc2s1` gave HSF-1 act -21, HSF1 inh -2, AHR act 23 and FXN GAA850 act 2.
For O=C1CC(N2CCC(c3nc4ccccc4[nH]3)CC2)C(=O)N1c1ccccc1F (configuration not stated) the results were HSF-1 act 177*, HSF1 inh 124, AHR act 1 and FXN GAA850 act 0.
c1ccc(-c2nc(-c3ccccn3)no2)cc1 was read as HSF-1 act 11, HSF1 inh 11, AHR act 11 and FXN GAA850 act -5.
For CC(=O)Nc1ccc(C23CC4CC(CC(C4)C2)C3)cc1 the results were HSF-1 act 4, HSF1 inh -1, AHR act -6 and FXN GAA850 act 6.
CCC/C(C)=N/NC(=O)c1ccccc1O was read as HSF-1 act -4, HSF1 inh -3, AHR act 41 and FXN GAA850 act 1.
Cc1ccc2nc(C)c(C(=O)N/N=C/c3ccc(N4CCOCC4)cc3)cc2c1 was read as HSF-1 act 1, HSF1 inh 6, AHR act 10 and FXN GAA850 act 0.
For COc1cc(CC(=O)Nc2ccccc2N2CCOCC2)cc(OC)c1OC the results were HSF-1 act -6, HSF1 inh -4, AHR act -2 and FXN GAA850 act 1.
`Nc1n[nH]c(C2CC2)c1N=Nc1ccc(Cl)c(Cl)c1` gave HSF-1 act 28, HSF1 inh 0, AHR act 96* and FXN GAA850 act 3.
Cn1c(C(=O)c2ccccc2)nc2ccccc21 was read as HSF-1 act 11, HSF1 inh 9, AHR act 7 and FXN GAA850 act 2.
`CCN1C[C@@H]2[C@@H]3C(=O)N(Cc4ccccc4)C(=O)[C@@H]3[C@](Cc3ccccc3)(C1=O)N2C(=O)c1ccccc1` gave FXN GAA850 act -1.
For CC1(C)Cc2c(sc3nc(C4CC4)n(N)c(=O)c23)CO1 the results were HSF-1 act -71, HSF1 inh -60*, AHR act 18 and FXN GAA850 act 2.
Screening Cc1ccc(-c2cc(NC(=O)CCl)n(-c3ccccc3)n2)cc1 returned HSF-1 act 65*, HSF1 inh 50, AHR act -4 and FXN GAA850 act -1.
For Cc1ccc(C)c(S(=O)(=O)N/N=C/c2ccc(F)cc2)c1 the results were HSF-1 act -2, HSF1 inh 2, AHR act 74* and FXN GAA850 act 0.
For O=C(CC12CC3CC(CC(Br)(C3)C1)C2)Nc1nncs1 the results were HSF-1 act 9, HSF1 inh 6, AHR act -2 and FXN GAA850 act 0.
For Cc1ccc(CNC(=O)CSc2c3c(nc4ccc(Cl)cc24)CCCC3)o1 the results were HSF-1 act 120*, HSF1 inh 69, AHR act 3 and FXN GAA850 act 1.
For Cc1ccccc1C(=O)Nc1ccc(Cl)cn1 the results were HSF-1 act 39, HSF1 inh 4, AHR act -4 and FXN GAA850 act 1.
Cc1cccc(-c2noc(CCC(=O)Nc3ccc(C(N)=O)cc3)n2)c1 was read as HSF-1 act 11, HSF1 inh 9, AHR act -3 and FXN GAA850 act 1.
`C/C(=N\NC(=O)c1cc(C2CC2)nc2ccccc12)c1ccc(O)cc1O` gave HSF-1 act 6, HSF1 inh 1, AHR act 10 and FXN GAA850 act -4.
`Cc1ccc(O)c(C(=O)c2cnc3c(c2)CN(CCC(C)C)C(=O)N3)c1` gave HSF-1 act 120*, HSF1 inh 94, AHR act 12 and FXN GAA850 act -1.
Screening CC(Sc1ccc(Cl)cc1)C(=O)Nc1ccc2c(c1)OCO2 (configuration not stated) returned HSF-1 act -1, HSF1 inh 3, AHR act 10 and FXN GAA850 act 2.
